Consider 23 compounds from PubChem BioAssay (NCATS).

Records with an inconclusive call do not appear. A number with no mark means an inactive call. The source made the active and inactive calls. Calls come from the whole dose curve; as a rule, active = well fitted cell-killing curve with a large enough effect; inconclusive = small, poorly fitted or top-dose-only effect, or effect the other way; inactive = no such curve, though single readings can be large or run the other way.

Assay [1] can be described thus: Quantitative High-Throughput drug screen in 47 multiple myeloma cell lines against the NCATS MIPE library collection: LP1_DSMZ cell viability assay (AID 1918982). Note: nearly all actives have a fitted effect of over 35% in size. The procedure, abridged: (§1)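 Readout: median RLU from CellTiter-Glo after 5 min at room temperature. Preceding step was 48 h drug treatment of 500 cells/well at 37 °C, 5% CO2, with DMSO-only and media-only control wells.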

Assay [2] in a line: Quantitative High-Throughput drug screen in 47 multiple myeloma cell lines against the NCATS MIPE library collection: KMS28PE_JCRB cell viability assay (AID 1918983). Note: nearly all actives have a fitted effect of over 35% in size. The procedure, abridged: as §1
The nature of assay [3]: Quantitative High-Throughput drug screen in 47 multiple myeloma cell lines against the NCATS MIPE library collection: OPM1_PLB cell viability assay (AID 1918989). Note: nearly all actives have a fitted effect of over 40% in size. The procedure, abridged: as §1
A short description of assay [4]: Quantitative High-Throughput drug screen in 47 multiple myeloma cell lines against the NCATS MIPE library collection: SKMM1_PLB cell viability assay (AID 1919863). For viability: series mostly up to about 46 µM. Note: nearly all actives have a fitted effect of over 35% in size. The following applies: SKMM1 myeloma viability, CellTiter-Glo ATP, 48 h; viability: hits give low values. In short, it runs like this:
as §1
A general note: Cellular ATP, detected with luciferase, serves as a proxy for viable cell number.

The nature of assay [5]: Quantitative High-Throughput drug screen in 47 multiple myeloma cell lines against the NCATS MIPE library collection: U266_ATCC cell viability assay (AID 1919864). Note: nearly all actives have a fitted effect of over 35% in size. The procedure, abridged: as §1
The nature of assay [6]: Quantitative High-Throughput drug screen in 47 multiple myeloma cell lines against the NCATS MIPE library collection: L363_DSMZ cell viability assay (AID 1918984). Note: nearly all actives have a fitted effect of over 40% in size. The procedure, abridged:
as §1

Assay [7] is described as follows: Quantitative High-Throughput drug screen in 47 multiple myeloma cell lines against the NCATS MIPE library collection: KMS34_JCRB cell viability assay (AID 1918985). Note: nearly all actives have a fitted effect of over 40% in size. The procedure, abridged:
as §1

Assay [8] is described as follows: Quantitative High-Throughput drug screen in 47 multiple myeloma cell lines against the NCATS MIPE library collection: OCIMY7_PLB cell viability assay (AID 1918987). Note: nearly all actives have a fitted effect of over 65% in size. The procedure, abridged: as §1
Assay [9] in a line: Quantitative High-Throughput drug screen in 47 multiple myeloma cell lines against the NCATS MIPE library collection: MM1R_ATCC cell viability assay (AID 1918981). Note: nearly all actives have a fitted effect of over 35% in size. The procedure, abridged: as §1
The nature of assay [10]: Quantitative High-Throughput drug screen in 47 multiple myeloma cell lines against the NCATS MIPE library collection: OCIMY5_PLB cell viability assay (AID 1918988). Note: nearly all actives have a fitted effect of over 65% in size. In short, it runs like this:
as §1

One may read the viability as a read-out of living cells in per cent, often relative to untreated cells.
Potency is the fitted concentration of half-maximal effect.

`CCCCCC[C@H]1C(=O)O[C@H](C)[C@H](NC(=O)c2cccc(NC=O)c2O)C(=O)O[C@@H](C)[C@@H]1OC(=O)CC(C)C`: the Potency was 0.059 µM (active) in assay [1]; 0.372 µM (active) in assay [2]; 0.148 µM (active) in assay [3]; 5.26 µM (active) in assay [4]; 0.372 µM (active) in assay [5].

With `CC(C)[C@]12O[C@@H]1[C@@H]1O[C@]13[C@]1(O[C@H]1C[C@@H]1C4=C(CC[C@@]13C)C(=O)OC4)[C@H]2O`, the Potency entry in [1], in assay [2], in assay [6], in assay [7], in assay [8] and in assay [3] was “inactive” each time. For the same compound, the Potency entry in [5] is “inactive”. In assay [4], the viability was -10.1%.

As to `c1ccc2c(CN3CCNCC3)cccc2c1`, the Potency entry in assay [1], in assay [2], in [7] and in assay [5] was “inactive” throughout. Moreover, the viability in assay [4] was 106%.

`C[C@]12CC[C@H]3[C@@H](CCC4=CC(=O)CC[C@@]43C)[C@H]1CC[C@H]2O`: the Potency result in [9], in assay [2], in [7] and in assay [8] was “inactive” throughout. Also, in [4], the viability was 133%.

`C[C@@]12OC(=O)[C@]1([C@@H](O)[C@@H]1C=CCCC1)NC(=O)[C@H]2CCCl`: the Potency in [1] was 0.0166 µM (active); in assay [2] it was 0.0083 µM (active); in assay [7], 0.0105 µM (active); in [10] it was 0.0047 µM (active); in assay [3], 0.001 µM (active); in assay [5], 0.0132 µM (active).

`COC(=O)[C@@H](N)CCCN=C(N)N[N+](=O)[O-]`: the Potency entry in assay [1], in assay [2], in assay [7] and in [5] was “inactive” each time.

As for `CC(=O)N(C)c1cccc(-c2ccnc3c(C(=O)c4cccs4)cnn23)c1`, the Potency result in assay [1], in assay [2] and in assay [6] was “inactive” each time. Also, the viability in assay [4] was 119%.

For `O=[N+]([O-])c1ncc[nH]1`, the Potency result in assay [1] and in [5] was “inactive” each time. In addition, the Potency in assay [2] is 0.105 µM (active).

With `CCN1CCN(C(=O)Cc2ccc(Nc3ncc(F)c(Nc4ccc(C(=O)Nc5ccccc5Cl)cc4)n3)cc2)CC1`, the Potency was 8.33 µM (active) in assay [1]; 14.8 µM (active) in assay [2]; 1.87 µM (active) in [6]; 4.18 µM (active) in assay [7]; 5.26 µM (active) in assay [3]; 7.43 µM (active) in [5].

`CN1[C@H]2CC(O)C[C@H]1[C@H]1O[C@H]12` (some centres not stated): the Potency was 18.7 µM (active) in assay [1]; 20.9 µM (active) in [2]; 18.7 µM (active) in assay [7]; 18.7 µM (active) in assay [10]; 18.7 µM (active) in assay [3]; 23.5 µM (active) in assay [5]. Further, the Potency entry in [6] is “inactive”.

For `COc1ccc(CC2NCCc3cc(OC)c(OC)cc32)cc1OC` (configuration not stated), the Potency entry in [1], in assay [2], in assay [3] and in assay [5] was “inactive” each time.

For the compound `CCCN1CCO[C@@H]2c3cc(O)ccc3OC[C@@H]21`, the Potency in assay [1] was 20.9 µM (active). For the same compound, the Potency entry in [2], in [3] and in assay [5] was “inactive” throughout.

On to `CC(=O)O[C@@]12CO[C@H]1C[C@H](O)[C@@]1(C)C(=O)[C@H](O)C3=C(C)[C@@H](O)C[C@@](O)([C@@H](OC(=O)c4ccccc4)[C@@H]21)C3(C)C`, for which the Potency in assay [9] is 7.43 µM (active); in [2] it was 2.64 µM (active); in assay [7], 3.72 µM (active); in [10], 1.48 µM (active); in assay [3], 1.32 µM (active). Further, the Potency result in assay [5] is “inactive”.

`C1=C2CCCN[C@H]2[C@@H]2C[C@H]1[C@@H]1CCCCN1C2`: the Potency result in assay [1], in assay [2], in assay [6], in assay [7], in [3] and in [5] was “inactive” throughout.

In the case of `CCOC(=O)Nc1ccc(NCc2ccc(F)cc2)cc1N`, the Potency entry in assay [1], in [2] and in assay [7] was “inactive” throughout. Also, the Potency in [3] was 18.7 µM (active); in assay [5] it was 13.2 µM (active).

Regarding `CC(C)(O)C=CC(=O)[C@](C)(O)[C@H]1[C@H](O)C[C@]2(C)[C@@H]3CC=C4[C@@H](C=C(O)C(=O)C4(C)C)[C@]3(C)C(=O)C[C@@]12C`, the Potency in assay [1] was 0.418 µM (active); in [2], 1.66 µM (active); in [6] it was 0.0209 µM (active); in assay [7], 0.0332 µM (active); in [3], 0.105 µM (active); in assay [5], 0.526 µM (active).

Consider `COc1ccc2c(c1)[C@]13CCCCC1C(C2)N(C)CC3` (some centres not stated), for which the Potency entry in assay [1], in assay [2], in [6], in assay [7], in assay [3] and in [5] was “inactive” in each case.

Turning to `C#C[C@]1(O)C=C[C@@H]2[C@@H]3CCC4=CC(=O)CC[C@@H]4[C@H]3CC[C@@]21CC`, the Potency result in assay [1], in assay [2] and in [7] was “inactive” in each case. Besides, in [4], the viability is 126%.

Take `O=C1CCC[C@@H]2[C@H]3CCCN4CCC[C@@H](CN12)[C@@H]34`: in assay [3], the Potency entry is “inactive”.

Turning to `Cc1c(C(=O)Nc2cccc(C(F)(F)F)c2)cc(-c2ccccc2)n1CCCN1CCOCC1`, the Potency in assay [2] is 16.6 µM (active); in assay [6] it was 5.9 µM (active); in assay [8], 0.372 µM (active); in [3], 18.7 µM (active); in assay [5] it was 16.6 µM (active).

For `O=C(NCC1CCOCC1)c1cnc(Nc2ccc(Cl)cc2Cl)nc1C(F)(F)F`, the Potency entry in assay [2], in assay [7] and in assay [3] was “inactive” each time. Further, the viability in assay [4] was 104%. For the same compound, the Potency in assay [5] is 8.33 µM (active).

As for `Cc1nc(-c2ccc(-c3ccc(C(=O)N4CCc5cc6c(cc54)C4(CCN(C)CC4)CO6)cc3)c(C)c2)no1`, the Potency result in [1] and in [3] was “inactive” each time.

Consider `CN(C)NC(=O)CCC(=O)O`, for which the Potency result in [1], in [6], in [7] and in [3] was “inactive” each time. In addition, in assay [4], the viability was 111%.
